Measurements: PubChem BioAssay (Tox21)
Results filed as inconclusive are left out. Calls of active or inactive are those of the source. Unless noted, calls follow the shape of the full dose curve.

Key:
[1] = molecular target: Gonadotropin-releasing hormone receptor (Homo sapiens) (UniProt P30968); assay: Human gonadotropin-releasing hormone receptor (GnRHR) small molecule agonists, calcium flux assay in GnRHR-HEK293 cells (AID 1920063); also: nearly all actives have a fitted effect of over 35% in size
Gonadotropin-releasing hormone receptor (Homo sapiens), sequence (P30968 whole entry, looked up): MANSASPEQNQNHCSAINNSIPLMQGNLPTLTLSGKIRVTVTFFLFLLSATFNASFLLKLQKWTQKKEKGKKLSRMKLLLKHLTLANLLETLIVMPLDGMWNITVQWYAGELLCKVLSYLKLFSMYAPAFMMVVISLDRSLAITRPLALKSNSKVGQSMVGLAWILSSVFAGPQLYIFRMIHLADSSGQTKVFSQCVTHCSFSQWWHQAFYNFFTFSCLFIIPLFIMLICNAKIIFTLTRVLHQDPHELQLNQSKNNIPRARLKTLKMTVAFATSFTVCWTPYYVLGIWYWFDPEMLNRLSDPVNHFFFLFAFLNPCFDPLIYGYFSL
How it was run: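 HEK293 cells stably expressing human GnRHR were plated 18 h at 37 °C, loaded with calcium dye 1 h at 37 °C, then given compound in agonist mode; fluorescence (Ex/Em 480/540) read kinetically for 3 min at 1 s intervals.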

[2] = molecular target: KiSS-1 receptor (Homo sapiens) (UniProt Q969F8); assay: Human kisspeptin (KISS1R) small molecule agonists, calcium flux assay in KISS1R-HEK293 cells (AID 1920064; active = well fitted activation curve with a large enough effect in the repeat runs)
KiSS-1 receptor (Homo sapiens), sequence (Q969F8 whole entry, looked up): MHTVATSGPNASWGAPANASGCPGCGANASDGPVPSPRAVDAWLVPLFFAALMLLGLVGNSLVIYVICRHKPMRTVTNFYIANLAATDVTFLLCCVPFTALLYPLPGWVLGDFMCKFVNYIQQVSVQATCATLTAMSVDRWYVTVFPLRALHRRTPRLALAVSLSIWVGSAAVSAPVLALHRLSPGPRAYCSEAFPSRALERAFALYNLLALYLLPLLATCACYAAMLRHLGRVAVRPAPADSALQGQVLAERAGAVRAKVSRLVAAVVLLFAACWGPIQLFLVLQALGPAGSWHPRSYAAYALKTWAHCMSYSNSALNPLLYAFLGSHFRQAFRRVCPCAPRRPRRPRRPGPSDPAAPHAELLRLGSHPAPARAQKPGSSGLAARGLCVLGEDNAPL
How it was run: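 HEK293 cells stably expressing human KISS1R were plated 18 h at 37 °C, loaded with calcium dye for 1 h at 37 °C, then given compound by pin tool. Fluorescence (Ex/Em 480/540) was read kinetically for 3 min.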

[3] = G protein-coupled receptor (GPCR) small molecule agonists, calcium flux assay: HEK293 wild type cell line counter screen (AID 1920065)
How it was run: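 Cells were plated and cultured 18 h at 37 C/5% CO2, then loaded with calcium dye for 1 h at 37 C. Compounds in DMSO were pin-transferred in agonist mode, and fluorescence (Ex/Em 480/540) was read kinetically for 3 min at 1 s intervals.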

[4] = p53 small molecule agonists, cell-based qHTS assay with human liver microsomes (AID 1963577)
How it was run: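 p53RE-bla cells, 4,000/well, compound added after 5 h, with human liver microsomes 0.5 mg/mL and NADPH 0.5 mg/mL final; 16 h at 37 C, then LiveBLAzer 2 h RT, fluorescence.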

[5] = p53 small molecule agonists, cell-based qHTS assay with rat liver microsomes (AID 1963578)
How it was run: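 p53RE-bla cells, 4,000/well, pre-incubated 5 h, then given compounds plus rat liver microsomes (0.5 mg/mL final) and NADPH (0.5 mg/mL final). Incubation 16 h at 37 C; beta-lactamase reporter read by LiveBLAzer fluorescence after 2 h at room temperature.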

[6] = p53 small molecule agonists, cell-based qHTS assay with human liver microsomes: qHTS cell viability counter screen (AID 1963579); also: nearly all actives have a fitted effect of over 45% in size
How it was run: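 p53RE-bla cells, 4,000/well, dosed 5 hours after plating, with human liver microsomes (0.5 mg/mL final) plus NADPH (0.5 mg/mL final), 16 hours at 37 C. Viability read as CellTiter-Glo luminescence after 30 min at room temperature.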

[7] = p53 small molecule agonists, cell-based qHTS assay with rat liver microsomes: qHTS cell viability counter screen (AID 1963580); also: nearly all actives have a fitted effect of over 45% in size
How it was run: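 Viability is assessed in parallel with the p53 reporter read: HCT-116 p53RE-bla cells receive compounds plus rat microsomes and NADPH (0.5 mg/mL final apiece), incubate 16 h at 37 C, and then CellTiter-Glo luminescence is recorded.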

[8] = p53 small molecule agonists, cell-based qHTS assay: qHTS cell viability counter screen (AID 1963581); also: nearly all actives have a fitted effect of over 45% in size
How it was run: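 p53RE-bla HCT-116 cells were exposed to compounds for 16 h at 37 C; after the beta-lactamase FRET read in the same wells, CellTiter-Glo was added and luminescence (intracellular ATP) read after 30 min at room temperature.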

[9] = p53 small molecule agonists, cell-based qHTS assay (AID 1963582; active = well fitted activation curve with a large enough effect in the signal ratio in the repeat runs, not every such curve was filed as active; the % refers to the signal ratio)
How it was run: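 p53RE-bla beta-lactamase reporter cells rested 5 h at 37 C/5% CO2, then received compounds in DMSO by pin transfer and were incubated 16 h at 37 C. LiveBLAzer B/G FRET substrate was loaded for 2 h at room temperature before fluorescence reading.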

[10] = molecular target: 5-hydroxytryptamine receptor 2A (Homo sapiens) (UniProt P28223); assay: 5-hydroxytryptamine receptor 2A (HTR2A) small molecule agonists, cell-based qHTS assay (AID 1963587); also: nearly all actives have a fitted effect of over 30% in size
5-hydroxytryptamine receptor 2A (Homo sapiens), sequence (P28223 whole entry, looked up): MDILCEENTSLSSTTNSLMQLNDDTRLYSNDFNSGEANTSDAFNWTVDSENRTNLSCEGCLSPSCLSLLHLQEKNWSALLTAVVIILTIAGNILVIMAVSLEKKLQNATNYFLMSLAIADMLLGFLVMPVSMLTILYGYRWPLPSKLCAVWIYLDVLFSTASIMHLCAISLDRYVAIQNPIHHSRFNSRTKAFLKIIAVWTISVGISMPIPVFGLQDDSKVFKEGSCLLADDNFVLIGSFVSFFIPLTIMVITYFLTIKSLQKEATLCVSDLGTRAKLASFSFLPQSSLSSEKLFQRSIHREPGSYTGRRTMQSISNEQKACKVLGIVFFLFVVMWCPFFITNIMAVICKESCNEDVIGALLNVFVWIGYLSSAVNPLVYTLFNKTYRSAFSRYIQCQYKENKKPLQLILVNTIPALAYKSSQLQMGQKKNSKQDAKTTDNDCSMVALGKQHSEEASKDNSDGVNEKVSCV
How it was run: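 CHO cells stably expressing human HTR2A, plated 18 h, loaded with calcium dye 1 h at 37 C. Agonist mode: compounds added and intracellular calcium fluorescence recorded kinetically for 2 min at 1 sec intervals.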

[11] = molecular target: Muscarinic acetylcholine receptor M1 (Homo sapiens) (UniProt P11229); assay: Cholinergic receptor muscarinic 1 (CHRM1) small molecule antagonists, cell-based qHTS assay (AID 1963588); also: nearly all actives have a fitted effect of over 40% in size
Muscarinic acetylcholine receptor M1 (Homo sapiens), sequence (P11229 whole entry, looked up): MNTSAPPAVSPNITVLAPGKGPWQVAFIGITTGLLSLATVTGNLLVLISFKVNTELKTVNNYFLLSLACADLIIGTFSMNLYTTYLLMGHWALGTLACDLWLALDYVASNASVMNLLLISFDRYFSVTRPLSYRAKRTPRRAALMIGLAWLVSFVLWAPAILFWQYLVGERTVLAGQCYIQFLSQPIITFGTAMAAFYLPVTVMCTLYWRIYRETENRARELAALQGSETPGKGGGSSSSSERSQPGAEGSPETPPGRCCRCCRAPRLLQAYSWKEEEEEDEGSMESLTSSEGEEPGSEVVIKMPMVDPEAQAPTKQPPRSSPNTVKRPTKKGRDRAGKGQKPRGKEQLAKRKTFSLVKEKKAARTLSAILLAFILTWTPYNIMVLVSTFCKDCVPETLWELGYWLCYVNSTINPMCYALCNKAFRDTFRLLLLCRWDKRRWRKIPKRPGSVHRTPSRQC
How it was run: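 CHRM1-CHO calcium-flux assay, antagonist mode. Cells were seeded 18 h, dye-loaded 1 h at 37 C and given compound for 5 min at RT, then acetylcholine was added at 50nM. FDSS fluorescence was read 3 min; 15 concentrations, three runs.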

[12] = molecular target: Muscarinic acetylcholine receptor M1 (Homo sapiens) (UniProt P11229); assay: Cholinergic receptor muscarinic 1 (CHRM1) small molecule agonists, cell-based qHTS assay (AID 1963589); also: nearly all actives have a fitted effect of over 35% in size
How it was run: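 CHO cells stably expressing human CHRM1, seeded 18 h at 37 C/5% CO2, dye-loaded 1 h at 37 C, then given compound in agonist mode; intracellular calcium fluorescence read kinetically at 1 s intervals. Fifteen concentrations, three independent runs.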

[13] = cAMP Responsive Elements (CRE) small molecule agonists, cell-based qHTS assay (AID 1963590)
How it was run: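 CRE-bla HEK 293T cells in DMEM with 10% dialyzed FBS, NEAA, pyruvate and 25 mM HEPES were plated 18 h at 37 C/5% CO2, then exposed to compounds in DMSO for 3 h before LiveBLAzer B/G FRET substrate addition.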

[14] = cAMP Responsive Elements (CRE) small molecule antagonists, cell-based qHTS assay (AID 1963591; active = well fitted inhibition curve with a large enough effect in the signal ratio in the repeat runs, not every such curve was filed as active; the % refers to the signal ratio)
How it was run: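 CRE-bla HEK293T cells were plated 18 h at 37 °C/5% CO2, pinned with compound in DMSO, then stimulated with NKH477 at 0.25 uM final for 3 h. LiveBLAzer B/G FRET substrate was added and plates incubated 2 h at room temperature.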

[15] = molecular target: Beta-2 adrenergic receptor (Homo sapiens) (UniProt P07550); assay: Adrenergic beta2 receptor (ADRB2) small molecule agonists, cell-based qHTS assay (AID 1963593);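 also: CHO cells stably overexpressing human ADRB2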
Beta-2 adrenergic receptor (Homo sapiens), sequence (P07550 whole entry, looked up): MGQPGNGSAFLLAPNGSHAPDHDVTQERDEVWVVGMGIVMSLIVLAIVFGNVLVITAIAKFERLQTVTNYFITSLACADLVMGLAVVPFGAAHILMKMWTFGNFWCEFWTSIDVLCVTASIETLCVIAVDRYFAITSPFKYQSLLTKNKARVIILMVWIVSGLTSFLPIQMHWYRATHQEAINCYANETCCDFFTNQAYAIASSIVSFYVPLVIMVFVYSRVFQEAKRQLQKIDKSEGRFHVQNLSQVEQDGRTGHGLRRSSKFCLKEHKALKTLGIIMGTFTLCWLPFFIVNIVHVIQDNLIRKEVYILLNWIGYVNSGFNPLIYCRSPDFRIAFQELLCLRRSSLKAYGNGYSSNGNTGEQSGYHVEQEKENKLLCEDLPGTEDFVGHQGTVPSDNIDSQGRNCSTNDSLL
How it was run: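 CHO cells stably over-expressing ADRB2 were plated overnight at 37C, then dosed with compounds plus a stimulation mix containing 100uM IBMX and 25uM Ro-20-1724 for 0.5hr at room temperature. cAMP was measured by HTRF competition, 1hr.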

[16] = molecular target: D(2) dopamine receptor (Homo sapiens) (UniProt P14416); assay: Dopamine D2 receptor (DRD2) small molecule agonists, cell-based qHTS assay (AID 1963594); also: nearly all actives have a fitted effect of over 35% in size
D(2) dopamine receptor (Homo sapiens), sequence (P14416 whole entry, looked up): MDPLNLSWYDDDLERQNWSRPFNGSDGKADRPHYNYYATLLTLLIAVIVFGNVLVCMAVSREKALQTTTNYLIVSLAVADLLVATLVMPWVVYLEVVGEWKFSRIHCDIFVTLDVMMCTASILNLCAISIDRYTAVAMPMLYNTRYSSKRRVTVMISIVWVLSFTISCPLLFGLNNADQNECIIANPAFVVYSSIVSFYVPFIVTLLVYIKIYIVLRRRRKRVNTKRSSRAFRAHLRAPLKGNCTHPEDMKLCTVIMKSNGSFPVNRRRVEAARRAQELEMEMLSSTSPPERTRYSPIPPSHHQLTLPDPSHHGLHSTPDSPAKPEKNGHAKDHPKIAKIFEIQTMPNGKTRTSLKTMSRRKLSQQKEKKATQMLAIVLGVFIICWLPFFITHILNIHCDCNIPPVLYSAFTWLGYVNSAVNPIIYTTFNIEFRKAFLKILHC
How it was run: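 HEK293 cells stably expressing human DRD2, pre-treated with PDE inhibitor Ro20-1724 (0.1 mM final) and compound 10 min at room temperature, then stimulated with NKH477 (200nM […]) for 30 min. cAMP read by HTRF (665/620 nm).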

[17] = molecular target: D(2) dopamine receptor (Homo sapiens) (UniProt P14416); assay: Dopamine D2 receptor (DRD2) small molecule antagonists, cell-based qHTS assay (AID 1963595; active = well fitted inhibition curve with a large enough effect in the signal ratio in the repeat runs, with a control signal flat; the % refers to the signal ratio)
How it was run: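 HTRF cAMP read-out at 665 and 620 nm emission (340 nm excitation). Antagonist mode: compounds were tested against 12 nM quinpirole in DRD2-HEK293 cells, with 200 nM NKH477 raising cAMP and 0.1 mM Ro20-1724 blocking its breakdown.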

[18] = molecular target: 5-hydroxytryptamine receptor 2A (Homo sapiens) (UniProt P28223); assay: 5-hydroxytryptamine receptor 2A (HTR2A) small molecule antagonists, cell-based qHTS assay (AID 1963586); also: nearly all actives have a fitted effect of over 45% in size
How it was run: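 Antagonist-mode intracellular calcium assay: DOI (4 nM) added after 5 min compound pre-incubation at room temperature to dye-loaded HTR2A-CHO cells. Fluorescence followed for 3 min, sampled every second.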

[19] = molecular target: Beta-2 adrenergic receptor (Homo sapiens) (UniProt P07550); assay: Adrenergic beta2 receptor (ADRB2) small molecule antagonists, cell-based qHTS assay (AID 1963592); also: series mostly up to about 92 µM; nearly all actives have a fitted effect of over 50% in size
How it was run: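 Cells (CHO, stable ADRB2 overexpression) incubated 18-20hr at 37C; compounds added from DMSO; agonist mix (1nM isoproterenol, 100uM IBMX, 25uM Ro-20-1724) added; 0.5hr RT; d2-cAMP and anti-cAMP-cryptate added; 1hr RT; 665/615 nm read.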
% is scaled to controls: 0 for no effect and ±100 for the full control effect.

CC(=O)Nc1ccc(S(=O)(=O)Nc2ccc([N+](=O)[O-])cc2)cc1
inactive: Potency [1] | Potency [2] | Potency [3] | Potency [4] | Potency [5] | Potency [6] | Potency [7] | Potency [8] | Potency [9] | Potency [10] | Potency [11] | Potency [12] | Potency [13] | Potency [14] | Potency [15] | Potency [16] | Potency [17]

O=Cc1ccc(Cl)c([N+](=O)[O-])c1
inactive: Potency [1] | Potency [2] | Potency [3] | Potency [4] | Potency [5] | Potency [6] | Potency [8] | Potency [18] | Potency [10] | Potency [11] | Potency [12] | Potency [19] | Potency [16] | Potency [17]

CCCCNC(=S)NCCCC
inactive: Potency [1] | Potency [2] | Potency [3] | Potency [4] | Potency [5] | Potency [6] | Potency [8] | Potency [9] | Potency [18] | Potency [10] | Potency [11] | Potency [12] | Potency [13] | Potency [19] | Potency [15] | Potency [16] | Potency [17]

O=C(O)O
inactive: activity change [1] 1.69% [at 5.22 µM, stronger effect = higher value] | activation [2] 0.0823% [at 6.97 µM] | activation [3] -0.66% [at 5.23 µM] | activation [4] -14.9% [at 5.99 µM] | activation [5] -6.42% [at 5.99 µM] | activity change, negative = cytotoxicity [6] -18.2% [at 5.99 µM] | activity change, negative = cytotoxicity [8] 11.6% [at 5.99 µM] | activation [9] -4.58% [at 5.99 µM] | activity, negative = inhibition [18] 11.9% [at 5.62 µM] | activation [10] -3.03% [at 7.02 µM] | activity, negative = inhibition [11] -13.8% [at 5.58 µM] | activation [13] 2.15% [at 8.39 µM] | activity change, negative = inhibition [14] -6.17% [at 8.39 µM] | activity change, negative = inhibition [19] -4.62% [at 8.39 µM] | activation [16] -1.72% [at 8.39 µM] | activity change, negative = inhibition [17] 0.0808% [at 8.38 µM]

CC1=NN(c2cc(Cl)c(S(=O)(=O)O)cc2Cl)C(=O)C1N=Nc1ccc(S(=O)(=O)O)cc1 (stereo not drawn)
inactive: Potency [1] | Potency [2] | Potency [3] | Potency [4] | Potency [5] | Potency [6] | Potency [8] | Potency [9] | Potency [18] | Potency [10] | Potency [11] | Potency [12] | Potency [13] | Potency [14] | Potency [19] | Potency [15] | Potency [16]

CCCCO
inactive: Potency [1] | Potency [2] | Potency [3] | Potency [4] | Potency [5] | Potency [6] | Potency [7] | Potency [8] | Potency [9] | Potency [18] | Potency [13] | Potency [14] | Potency [19] | Potency [16] | Potency [17]

O=C1CCCC(=O)O1
inactive: Potency [1] | Potency [2] | Potency [3] | Potency [4] | Potency [5] | Potency [6] | Potency [7] | Potency [8] | Potency [9] | Potency [18] | Potency [11] | Potency [12] | Potency [13] | Potency [16] | Potency [17]

ClC(Cl)Cl
inactive: Potency [1] | Potency [2] | Potency [3] | Potency [4] | Potency [5] | Potency [6] | Potency [8] | Potency [9] | Potency [13] | Potency [14] | Potency [19] | Potency [17]
